The sample as a whole holds a higher share of hits than the screen did.
GIRK2 activator: Activates human GIRK2-containing potassium channels. AID 1259324. activation (% efficacy), % for hits at 37.5 µM. HEK293 GIRK2/NPY4 cells, thallium flux fluorescence. 34,000 tested, under 10 active;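 active = primary screen hit, no activity in plain HEK293 cells, and in GIRK2-only cells above 5% efficacy rising with concentration; inactive = the rest, including fluorescent compounds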;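 note: efficacy is normalized control-subtracted fluorescence 15 s after thallium addition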
AMPAR-TARP mod: modulators of AMPA receptor GluA2-stargazin complexes | hit rate 3.5% among 40,000 | calls only at 30 µM | HEK293 GluA2+stargazin, membrane potential dye (FDSS), glutamate EC50; hits were called plate by plate, in both directions | AID 1259245 | O88602+P19491;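 active = any of four per-well response measures lying three or more SD from its plate-wide compound average, in either direction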
Of the large screens only hits and unclear results are named; the others gave an inactive call.

Cc1nnc2ccc(OCCNS(=O)(=O)c3ccc(Cl)cc3)nn12	none
CCc1cc2c(N3CCN(c4nc(C)cc(C)n4)CC3)ncnc2s1	none (no result: GIRK2 activator)
CCOc1ccc(-n2nnnc2SC(C)C(=O)Nc2ccccc2C(=O)OC)cc1 (stereo unspecified)	AMPAR-TARP mod active (no result: GIRK2 activator)
Cc1cc(=O)oc2cc(OCC3CCNCC3)ccc12	AMPAR-TARP mod active
O=C1c2ccc(-n3c(=O)c4ccccc4c4ccccc4c3=O)cc2C(=O)N1c1ccccc1	none (no result: GIRK2 activator)
Cc1cc2ncn(CCc3noc(-c4ccccc4)n3)c2cc1C	none
COc1cc(C(=O)Nc2ccc(N3CCCCC3=O)cc2)c([N+](=O)[O-])cc1OC	none
COc1ccc(Br)c(C(=O)NCC(O)(c2ccco2)C2CC2)c1 (stereo unspecified)	none
Cc1cc(=O)oc2cc(OCC(=O)c3ccc(Cl)c(Cl)c3)ccc12	none (no result: GIRK2 activator)
Cc1ccccc1-c1ccc(N2CCC(C(=O)Nc3ccc4c(c3)OCO4)CC2)nn1	none
Cc1ccc2cc(CNc3ccccc3)c(=O)n(CC(=O)Nc3ccccc3)c2c1	none (no result: GIRK2 activator)
O=C(c1ccccc1)c1ccc(OCC(O)CNc2ccc(F)cc2)cc1 (stereo unspecified)	AMPAR-TARP mod active
CCS(=O)(=O)N1CCCc2cc(NC(=O)Nc3ccc(OC)cc3)ccc21	none
CCCCC(=O)N1CCN(c2ncnc3c2nnn3-c2ccc(F)cc2)CC1	none (no result: GIRK2 activator)
CCCCn1c(SCc2nc(-c3cc(OC)cc(OC)c3)no2)nc2ccsc2c1=O	none
CCOCCCNC(=O)c1c(N)n(-c2ccc3c(c2)OCCO3)c2nc3ccccc3nc12	none
COc1ccccc1C(=O)N(CCc1cccs1)c1nc2ccc(S(C)(=O)=O)cc2s1	AMPAR-TARP mod active
CC(=O)Nc1ccc(C(=O)NCCNC(=O)c2cc3ccccc3oc2=O)cc1	none
COc1ccc(CCNc2cc(C)nc3c(-c4ccccc4OC)cnn23)cc1OC	AMPAR-TARP mod active
Cc1cc(=O)[nH]c(-n2nc(-c3ccco3)cc2NC(=O)C2CC2)n1	AMPAR-TARP mod active
CC(=O)N1CCCC1c1nc2ccccc2n1CCCOc1c(C)cccc1C (stereo unspecified)	AMPAR-TARP mod active
CC(C)(C)N1CC(c2nc3ccccc3n2Cc2ccc(Cl)cc2)CC1=O (stereo unspecified)	none (no result: GIRK2 activator)
COc1ccccc1C1(CNC(=O)Nc2cccc(C(F)(F)F)c2)CCOCC1	none
CS(=O)(=O)N1CCCC1C(=O)Nc1nc2c(F)cccc2s1 (stereo unspecified)	none
CCCc1nnsc1C(=O)Nc1ccc2c(c1)CN(C(=O)c1ccco1)CC2	none
CCCCN=C1SC(CC(N)=O)C(=O)N1CCCC (stereo unspecified)	none (no result: GIRK2 activator)
CN1CCN(c2ccc(NC(=O)c3ccc(OCc4ccccc4)cc3)cc2)CC1	none (no result: GIRK2 activator)
COc1ccc(CNC(=O)CSc2n[nH]c(=O)c3cc(-c4ccc(C(C)C)cc4)nn23)cc1	none (no result: AMPAR-TARP mod)
CCOC(=O)Nc1ccc2c(c1)NC(=O)C(C)(C)CO2	none
CCSc1nnc(NC(=O)c2ccc(-c3ccccc3F)o2)s1	none (no result: GIRK2 activator)
COc1cccc(-c2nnc3ccc(OCCNC(=O)NC4CCCCC4)nn23)c1	AMPAR-TARP mod active
CCN(CC)c1cc(C)nc(Nc2ccc(NC(=O)C(C)(C)C)cc2)n1	AMPAR-TARP mod active
Cn1c(=O)c2c(nc(N3CCCC3)n2CC(O)c2ccccc2)n(C)c1=O (stereo unspecified)	none
CCSc1ccccc1C(=O)N1CCN(C(=O)c2cnn3ccccc23)CC1	none
O=C(Nc1cccc(C(F)(F)F)c1)c1ccc(S(=O)(=O)N2CCCC2)o1	none
COc1ccc(NC(=O)Cn2cnc3c(nnn3C)c2=O)cc1OC	none
CCOCCN1N=C(c2ccc(F)cc2)Cn2c1nc1c2c(=O)n(C)c(=O)n1C	none (no result: GIRK2 activator)
CCCCC(=O)N1c2ccccc2CC1C(=O)NC (stereo unspecified)	none
CCC(=O)Nn1cnc2c(cnn2C(C)(C)C)c1=O	none (no result: GIRK2 activator)
Cc1ccc(NS(=O)(=O)c2ccccc2)c(C(=O)c2ccccc2)c1	AMPAR-TARP mod active (no result: GIRK2 activator)
COc1ccc(OCC(O)Cn2c(N3CCN(C)CC3)nc3c2c(=O)n(C)c(=O)n3C)cc1 (stereo unspecified)	AMPAR-TARP mod active (no result: GIRK2 activator)
Cn1c(=O)c2c(ncn2Cc2ccccc2)n(C)c1=O	none (no result: GIRK2 activator)
O=c1ccc(-c2ccc(Cl)cc2)nn1Cc1cc(F)ccc1F	none
Nc1nc2ccc(OC(F)(F)F)cc2s1	AMPAR-TARP mod active
COc1ccc(CCS(=O)(=O)Nc2ccc3c(c2)N(C(=O)C(C)(C)C)CC3)cc1	AMPAR-TARP mod active
CC(C)(C)OC(=O)Cn1nc2ccc(S(=O)(=O)N3CCCCC3)cn2c1=O	none
COc1ccc(CCNC(=O)C(=O)Nc2ccc(NC(C)=O)cc2)cc1	AMPAR-TARP mod active
COc1ccc(C(=O)NCC(c2ccc(F)cc2)N2CCOCC2)cc1 (stereo unspecified)	none (no result: GIRK2 activator)
COc1ccc(OC)c(S(=O)(=O)Nc2ccc3c(c2)N(S(=O)(=O)c2cccs2)CCC3)c1	AMPAR-TARP mod active
Cc1cccc(C)c1NC(=O)c1nnn(-c2cccc(C(F)(F)F)c2)c1N	none
COc1ccc(Cn2c(SCc3nc(-c4ccccc4)no3)nc3ccsc3c2=O)cc1	none
CCc1cc(CC)n(-c2nc3c(c(=O)n(CC(C)C)c(=O)n3C)n2CCOC)n1	none (no result: GIRK2 activator)
Cc1ccc(-n2nnnc2CN2CCN(S(=O)(=O)c3ccccc3F)CC2)cc1	none
Cc1ccc2nc(N(CCN3CCOCC3)C(=O)c3ccc([N+](=O)[O-])o3)sc2c1	AMPAR-TARP mod active (no result: GIRK2 activator)
O=C(Nc1ccc2c(c1)OCCO2)c1ccc2c(c1)ncn2-c1ccccc1	none
COc1cccc(NC(=O)c2sccc2S(=O)(=O)N2CCN(c3ccc(Cl)cc3)CC2)c1	none (no result: AMPAR-TARP mod)
O=C(NCCCn1nc(-c2ccccc2)ccc1=O)c1ccc(C(F)(F)F)cc1	none
O=C(Nc1cccc(C(F)(F)F)c1)c1ccc(S(=O)(=O)NCc2cccs2)o1	AMPAR-TARP mod active
Cc1ccc(S(=O)(=O)CCCC(=O)N(Cc2ccccc2)Cc2ccccc2)cc1	AMPAR-TARP mod active
CCOC(=O)C(C)Sc1ccnc2c1c(=O)n(C)c(=O)n2C (stereo unspecified)	none
O=C(O)CCN1CCN(Cc2ccc(Cl)cc2)CC1	AMPAR-TARP mod active
Cc1nn(C2CCS(=O)(=O)C2)c2nc(-c3ccco3)cc(C(=O)N3CCOCC3)c12 (stereo unspecified)	none
O=S(=O)(NCC1(c2cccs2)CCCC1)c1ccc(Cl)s1	none (no result: AMPAR-TARP mod)
O=C(N1CCCCCC1)N1CCN(S(=O)(=O)c2ccc(Cl)cc2)CC1	none (no result: GIRK2 activator)
O=C(NCC(O)c1ccc(C(F)(F)F)cc1)Nc1cccs1 (stereo unspecified)	AMPAR-TARP mod active (no result: GIRK2 activator)
CC(=O)N1CCc2c(sc(NC(=O)c3ccc(S(=O)(=O)C(C)C)cc3)c2C(N)=O)C1	AMPAR-TARP mod active
CCOc1ccc(-n2nnnc2SC(C)C(=O)Nc2ccccc2C#N)cc1 (stereo unspecified)	AMPAR-TARP mod active (no result: GIRK2 activator)
COc1ccc(CCC(=O)NCC(O)c2ccc(C(F)(F)F)cc2)cc1 (stereo unspecified)	none (no result: AMPAR-TARP mod)
CN(C)C(CNC(=O)C(=O)NC1CC1)c1ccc(F)cc1 (stereo unspecified)	none
CCS(=O)(=O)Nc1ccc2c(c1)N(C(=O)C(C)(C)C)CC2	none
O=C(CCN1C(=O)c2ccccc2S1(=O)=O)Nc1ccc(S(=O)(=O)Nc2nccs2)cc1	none
Cc1ccc(-n2c(-c3ccccc3)cn3c4c(=O)n(CCN5CCOCC5)c(=O)n(C)c4nc23)cc1	none (no result: GIRK2 activator)
COc1ccc(C(=O)Nc2nnc(-c3ccccc3OC)o2)cc1OC	AMPAR-TARP mod active (no result: GIRK2 activator)
O=C(Nc1ccc2c(c1)CN(C(=O)C1CC1)CC2)c1ccsc1	none
COc1ccc(C)cc1NC(=O)CCc1csc(NC(=O)c2cccs2)n1	none
Cc1cccc(CN(c2ccc3c(c2)OCO3)S(=O)(=O)c2ccc3nncn3c2)c1	AMPAR-TARP mod active
Cc1nnsc1C(=O)Nc1ccc2c(c1)N(C(=O)c1ccco1)CC2	AMPAR-TARP mod active
O=C(CSc1nc(=O)n(CC2CCCO2)c2c1CCCC2)NCc1ccc(F)cc1 (stereo unspecified)	none
